Assay outcomes: PubChem BioAssay, National Center for Advancing Translational Sciences (NCATS)
Cycloheximide cs: counter-screen hit for Shiga toxin inhibitors, cycloheximide; max response, %; hit rate 12% among 300,000; AID 2314; cell reporter, cycloheximide protein synthesis inhibition counterscreen; in the data active = max response mostly above about 13%, no sharp cut-off; inactive = mostly below about 14%; note: read at 38.3 µM for the half of the compounds with a filed dose; 0% is about no effect
Shiga inhibitor: Shiga toxin inhibition; hit rate 9.2% among 290,000; AID 2315; inhibition, % at 38.7 µM; Vero cells, Shiga toxin protein synthesis inhibition reporter; in the data active = inhibition mostly above about 28%, no sharp cut-off; inactive = mostly below about 43%; note: 0% is about no effect
Pf growth 96h: P. falciparum growth inhibition at 96 hours; P. falciparum luciferase reporter growth, 96 h; Potency, µM (titrated, usually from 28.7 µM), inactives show at the top dose activity change, negative = inhibition, most hits filed as inhibitors; hit rate 6.9% among 320,000; note: potency is the fitted concentration of half-maximal effect; % is set by controls: 0 for no effect and ±100 for the full control effect
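Delayed-death screen, second-generation endpoint: infected erythrocytes, 2% hematocrit, 0.05% parasitemia final; 96 hours at 37 C, 5% CO2; luciferase detection reagent; luminescence decrease equals reduced growth.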
Pf growth 48h: P. falciparum growth inhibition at 48 hours (one generation) | P. falciparum luciferase growth in erythrocytes, 48 h | Potency, µM (doses to about 28.7 µM), inactives show at the top dose activity change, negative = inhibition, hits mostly inhibitors | hit rate 5.9% among 310,000; note: potency is the fitted concentration of half-maximal effect; % is set by controls: 0 for no effect and ±100 for the full control effect
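First compound was added to culture medium, then infected red cells at 0.1% parasitemia and 2% hematocrit (final). After incubation at 37 C under 5% CO2, luciferase detection reagent was dispensed and light output recorded.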
NS1 inh: influenza NS1 inhibition | Potency, µM (doses to about 46.1 µM), for the others: top-dose activity, positive = more growth | hit rate 0.4% among 270,000 | AID 2326; calls by dose curve; note: potency is the fitted concentration of half-maximal effect; actives are rising curves; nearly all actives have a fitted effect of over 50% in size
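Growth recovery, yeast-based: influenza A NS1 expressed in S. cerevisiae causes slow growth, and suppressors are detected by OD600. The parent strain without NS1 is used as positive control.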
Starred values were filed as active, the others as inactive; ? = inconclusive; . = no result given. Only some compounds are listed: those with a hit (about 21% of all), similar ones and a draw of the others. Unless noted, calls come from the whole dose curve; as a rule, active = well fitted inhibition curve with a large enough effect; inconclusive = small, poorly fitted or top-dose-only effect, or another doubt; inactive = no such curve, though single readings can be large or run the other way.

SMILES | Cycloheximide cs | Shiga inhibitor | Pf growth 96h | Pf growth 48h | NS1 inh
CCN(c1ccccc1)S(=O)(=O)c1csc(C(N)=O)c1 | -2.1 | -8.6 | 2.4% | -23.5% | -8.9%
COC(=O)C(C)Oc1ccc(-c2nccc(-c3cccs3)n2)cc1 (stereo unspecified) | 26.6* | 51.3* | 7.0% | 1.9% | -8.9%
COc1cc(CN2CC(=O)N(c3ccc(C)c(Cl)c3)C2=S)cc(OC)c1OC | 1.6 | -1.5 | -1.0% | 2.08µM* | 4.9%
CCN(CC)CCNC(C(=O)Nc1cccc(C(C)=O)c1)c1ccccc1 (stereo unspecified) | -4.3 | -10.9 | -9.5% | -28.4% | 0.9%
CC/C(=N/N=C(\CC)c1ccccc1)c1ccccc1 | 9.2 | 20.7 | ? | -10.2% | 21.0%
COc1ccc(CN2CC(=O)N(c3ccc(C)cc3)C2=S)cc1OC | -2.1 | -1.4 | 0.0% | ? | 14.3%
CCCCNC(=S)Nc1ccc(C(F)(F)F)cc1 | 18.9* | 30.4* | ? | ? | .
O=c1[nH]cnc2cc(-c3ccc(Br)cc3)sc12 | 22.2 | 66.1* | 239.1% | 134.2% | -16.6%
CCn1c(NC(=S)Nc2ccccc2)nc2ccccc21 | 28.9* | 53.2* | 3.29µM* | ? | -15.8%
CC(=O)NCCc1nc2ccccc2n1CCOc1ccccc1 | 1.2 | -12.6 | ? | -13.6% | -2.0%
Cc1nc(SCC(=O)Nc2cc(Cl)ccc2[N+](=O)[O-])nc(C)c1C | -1.0 | -12.9 | 24.7% | 1.8% | -2.4%
COc1ccccc1N1CCN(C(=O)c2ccc3c(=O)n(Cc4ccc5c(c4)OCO5)c(=O)[nH]c3c2)CC1 | -5.4 | -6.3 | ? | 1.47µM* | 14.4%
O=C(OCC(=O)N1CCCC1)c1ccc(O)cc1 | 11.0 | 31.5 | 47.2% | 33.5% | 4.6%
Cc1ccc(C(=O)NCC(=O)N2CCCC(C(F)(F)F)C2)s1 (stereo unspecified) | . | . | 106.2% | 102.9% | .
O=c1[nH]c2ccccc2nc1/C=C/c1ccc(O)cc1 | 41.9* | 69.7* | -0.3% | ? | 0.9%
O=C(CNC(=O)c1ccccc1)OCC(=O)c1cccs1 | 8.4 | 3.5 | 48.8% | 13.9% | 3.9%
COCC(COS(N)(=O)=O)Cc1ccccc1 (stereo unspecified) | -2.2 | -11.3 | ? | 23.5% | 17.8%
Cc1c(Cl)cnc(NC(=O)COC(=O)CCc2nc3ccccc3s2)c1Cl | 3.1 | -13.6 | ? | 4.1% | 4.0%
O=C(c1ccccc1)c1cn(CC(=O)N2CCCC2)c2ccccc12 | -0.9 | -12.4 | 3.7µM* | . | -3.2%
c1ccc(Nc2ccc3c4c(cccc24)CC3)cc1 | 3.1 | 2.0 | -0.8% | ? | ?
Cc1ccc(-c2nc3ccsc3c(=O)[nH]2)cc1 | 41.6* | 102.9* | 480.2% | 2.08µM* | -4.6%
COC(=O)Cn1c(=NC(=O)c2ccc(S(=O)(=O)N3CCOCC3)cc2)sc2cc(S(N)(=O)=O)ccc21 | -0.9 | -13.0 | ? | ? | 5.1%
CCOC(=O)c1ccc(N2CCCCC2)c(NS(=O)(=O)c2cccc(C(F)(F)F)c2)c1 | 13.1 | 29.6 | 9.28µM* | 10.4µM* | ?
N/C(=N\OC(=O)C12CC3CC(CC(C3)C1)C2)c1ccccc1 | 3.9 | 21.3 | 67.6% | ? | -15.7%
Cc1cccc(N2CCN(C(=O)CNC(=O)c3cccc([N+](=O)[O-])c3)CC2)c1C | -6.9 | -8.9 | ? | -13.3% | -16.8%
SMILES | Cycloheximide cs | Shiga inhibitor | Pf growth 96h | Pf growth 48h | NS1 inh
O=c1nc2n(c3cc(Cl)c(S(=O)(=O)N4CCOCC4)cc13)CCCCC2 | -4.5 | 12.3 | 9.28µM* | -17.1% | -9.3%
COc1ccccc1Oc1ccc(N/C=C/C(=O)c2ccco2)cc1 | 50.4* | 99.8* | 17.1% | 10.4% | 8.6%
CCC(C)NC(=O)COc1ccccc1[N+](=O)[O-] (stereo unspecified) | 6.7 | -0.5 | 2.9% | 9.2% | -5.1%
CCCCOC(=O)Oc1ccc2c(=O)c(Oc3cccc(C)c3)coc2c1 | 35.3* | 10.8 | ? | 57.7% | -6.2%
O=C(CN(Cc1ccccc1Cl)C(=O)Cn1nnc(-c2cccs2)n1)NCC1CCCO1 (stereo unspecified) | 1.3 | -4.8 | 1.17µM* | 6.8% | -16.1%
N=C1C(c2nc3ccccc3s2)=C(O)CN1Cc1ccco1 | 26.0* | 66.9* | . | 85.3% | -17.7%
CC(C)NC[C@@H](O)c1ccc(O)c2ncccc12 | . | . | . | . | -1.7%
COc1cccc(OCc2nnc(-c3cccs3)o2)c1 | 33.2* | 32.5* | 25.1% | 77.8% | -4.5%
CS(=O)(=O)N1CCC(C(=O)Nc2ccc3c(c2)OCCO3)CC1 | -1.7 | -3.4 | -19.5% | . | 7.5%
CCCC(=NC(C)CC)C1=C(O)CC(c2ccccc2)CC1=O (stereo unspecified) | 1.4 | -5.0 | ? | 2.94µM* | -61.6%
CCCCSc1nnc(-c2ccc(NC(C)=O)cc2)n1C | -5.9 | -8.9 | 7.38µM* | -26.3% | 3.8%
O=S(=O)(Nc1cc(C(F)(F)F)ccc1N1CCOCC1)c1ccc2ccccc2c1 | 0.9 | -21.6 | 13.1µM* | ? | -12.2%
CC(=O)Oc1cccc2c1C(=O)c1c(OC(C)=O)cc(C(=O)O)cc1C2=O | -0.9 | -11.1 | 0.2% | 3.0% | -37.3%
O=C(CN1C(=O)S/C(=C\c2ccccc2)C1=O)NC1CCS(=O)(=O)C1 (stereo unspecified) | 1.0 | 9.7 | 0.3% | 25.9% | 4.0%
Brc1ccc(-c2nnc(-c3ccc4c(c3)OCO4)o2)o1 | 35.0* | 111.3* | 13.0% | 197.8% | -12.0%
Cc1ccc2c(C)c(C(=O)Nc3ccc(S(=O)(=O)Nc4onc(C)c4C)cc3)oc2c1 | 55.2* | 88.6* | 9.28µM* | 11.8% | 6.6%
O=C(OCC(=O)N1CCN(c2ccccc2)CC1)c1cc(Cl)ccc1[N+](=O)[O-] | 9.8 | -5.6 | 11.7µM* | -26.2% | -8.5%
CN(Cc1ccc(Cl)cc1Cl)C(=O)CN1C(=O)NC2(CCCC2)C1=O | . | . | 5.9% | 19.0% | .
C/C(=N\NC(=O)OC(C)(C)C)c1ccccc1Br | 59.2* | 62.8* | 36.9% | 48.9% | 3.2%
COC(=O)C1=C(c2ccc(OC)c(OC)c2)C[C@@H]2CC[C@H]1N2C(=O)NCCc1ccccc1 | . | . | -8.5% | ? | .
O=C(NCCN1CCOCC1)c1ccc2c(c1)N(Cc1ccccc1F)C(=O)c1ccccc1S2 | 2.9 | -6.4 | ? | ? | .
COc1ccccc1C(=O)Nc1ccc(-c2nnn(CC(=O)NCc3ccco3)n2)cc1 | -2.2 | 1.2 | -0.5% | ? | -54.2%
CC(C)(C)c1ccc(CSc2nc(N)cc(=O)[nH]2)cc1 | 38.6* | 41.4* | 47.7% | 41.0% | -4.8%
Cn1cc(Br)c(C(=O)N/N=C/c2cc3ccccc3nc2Cl)n1 | 15.0* | 50.1* | ? | 59.9% | 12.2%
CN1CCN(c2ccccc2NC(=O)c2cccs2)CC1 | 2.3 | -27.0 | 14.3% | -10.0% | -0.3%
O=C(O)c1ccc(S(=O)(=O)N[C@H](Cc2ccc([N+](=O)[O-])cc2)C(=O)O)cc1 | 3.2 | -2.4 | 8.4% | 2.1% | .
Cc1ccc(-n2nnnc2SCC(=O)NCC2CCCO2)cc1C (stereo unspecified) | . | . | -28.2% | ? | .
CCOC(=O)C(C(C)=O)c1c(Br)c(O)c(O)c2c(C(=O)c3ccc(C)cc3)coc12 (stereo unspecified) | 18.9* | 34.4 | . | . | -60.2%
